Screening results (PubChem BioAssay)
Pf growth 96h – inhibits malaria parasite growth, 96 h; Potency, µM (series often up to 28.7 µM), usual class: inhibitors; P. falciparum luciferase reporter growth, 96 h; 320,000 compounds, 6.9% hits; active means well fitted inhibition curve with a large enough effect; inconclusive means small, poorly fitted or top-dose-only effect, or another doubt; inactive means no such curve, though single readings can be large or run the other way
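Erythrocytes infected with luciferase-expressing P. falciparum were dispensed at 2% hematocrit and 0.05% parasitemia (final), then incubated with compounds 96 hours at 37 C in 5% CO2. Luminescence after detection reagent addition reported growth.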
SARS PLpro yeast – blocks SARS-CoV papain-like protease in a yeast assay. S. cerevisiae expressing SARS-CoV PLpro, growth rescue. Potency, µM (highest dose often 32.9 µM), actives largely listed as activators. 330,000 compounds, 0.19% hits. AID 485353; further: nearly all actives have a fitted effect of over 55% in size
Cycloheximide cs – counter-screen hit for Shiga toxin inhibitors, cycloheximide; max response, %; cell reporter, cycloheximide protein synthesis inhibition counterscreen; 300,000 compounds, 12% hits; in the data active means max response mostly above about 13%, no sharp cut-off; inactive means mostly below about 14%; further: read at 38.3 µM for the half of the compounds with a filed dose
NS1 function inh – influenza NS1 inhibition | Potency, µM (titrated, usually from 46.1 µM) | 270,000 compounds, 0.4% hits; further: actives are rising curves; nearly all actives have a fitted effect of over 50% in size
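Growth recovery, yeast-based: influenza A NS1 expressed in S. cerevisiae causes slow growth, and suppressors are detected by OD600. The parent strain without NS1 is used as positive control.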
Pf growth 48h – inhibits P. falciparum growth in the first generation, 48 h | P. falciparum luciferase growth in erythrocytes, 48 h | Potency, µM (titrated, usually from 28.7 µM), hits mostly inhibitors | 310,000 compounds, 5.9% hits; active means well fitted inhibition curve with a large enough effect; inconclusive means small, poorly fitted or top-dose-only effect, or another doubt; inactive means no such curve, though single readings can be large or run the other way
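Luminescence readout; reporter = integrated firefly luciferase in P. falciparum. RBC culture at 2% hematocrit, 0.1% parasitemia final, 37 C/5% CO2; decreased signal taken as growth inhibition.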
Shiga inhibitor – blocks Shiga toxin action in Vero cells. 290,000 compounds, 9.2% hits. Vero cells, Shiga toxin protein synthesis inhibition reporter. inhibition, % at 38.7 µM; in the data active means inhibition mostly above about 28%, no sharp cut-off; inactive means mostly below about 43%
Of the large screens only hits and unclear results are named; the others gave an inactive call. Rows were chosen to be rich in hits. Some 21% of all compounds tested hit in one or more screens of this group. Unless noted, the call rests on the fitted dose curve.

Cn1c(=O)c(Nc2ccc(O)cc2)c2c3c(cccc31)C(=O)c1ccccc1-2	Pf growth 96h inconclusive, NS1 function inh inconclusive, Pf growth 48h inconclusive
NNC(=O)CNC(=O)c1ccccc1F	none
CS(=O)(=O)c1ccc(S(=O)(=O)N2CCC(CO)(CCCc3ccccc3)CC2)cc1	Pf growth 96h inconclusive
Cc1ccc(SCC(=O)Nc2ccc(N3CCN(C)CC3)c(F)c2)cc1	Cycloheximide cs 48.1, Shiga inhibitor 89.8
O=C(N/N=C/c1cc(Cl)ccc1O)c1cccnc1	Pf growth 96h inconclusive, Cycloheximide cs 13, Pf growth 48h 3.3µM
Cc1ccc(C)c(C(=O)COc2ccc(C)nc2[N+](=O)[O-])c1	Pf growth 96h inconclusive (no result: Pf growth 48h)
O=C(O)c1cccc(Nc2c3ccccc3nc3ccccc23)c1	Cycloheximide cs 107, Pf growth 48h inconclusive, Shiga inhibitor 87
O=C(c1ccccc1)c1ccc(NCCCn2ccnc2)c([N+](=O)[O-])c1	Pf growth 96h 12µM, Pf growth 48h inconclusive
CC(C)c1ccc(/C=N/NC(=O)c2cccc(Cl)c2)cc1	Pf growth 96h inconclusive, Cycloheximide cs 49, Shiga inhibitor active
COc1ccccc1CNC(=O)C(NS(=O)(=O)c1ccc2c(c1)OCCO2)C(C)C (stereo unspecified)	none
N/C(=N\OC(=O)CCC1CCCCC1)c1ccc([N+](=O)[O-])cc1	none
CCOC(=O)/C(=C/C1=CC(=C/N(C)C)/C(=O)O1)C(C)=O	none
CCOC(=O)C1(Cc2ccccc2)CCN(Cc2ccc3cc(NC(C)=O)ccc3n2)CC1	Pf growth 48h inconclusive
NCC(=O)N[C@@H](CCCN=C(N)N)C(=O)NCC(=O)N[C@@H](CC(=O)O)C(=O)N[C@@H](CO)C(=O)O	none (no result: Pf growth 96h, SARS PLpro yeast, NS1 function inh, Pf growth 48h)
Oc1ccccc1CNc1ccc(Br)cn1	none
Cn1cc2cc(NC(N)=S)ccc2n1	none (no result: NS1 function inh)
COc1ccc(Cl)cc1NC(=O)CSc1nc(NS(=O)(=O)c2ccccc2)cc(=O)[nH]1	Pf growth 96h 8.3µM
O=C(O)c1ccc2c(c1)OCCCO2	none
CCN1C(=O)[C@H]2[C@@H](c3ccc(-c4ccc(C(C)=O)cc4)cc3)N[C@@](Cc3ccccc3)(C(=O)OC)[C@H]2C1=O	Pf growth 96h 10µM, Pf growth 48h 13µM (no result: Cycloheximide cs, NS1 function inh, Shiga inhibitor)
Cc1ccc(NC(=O)c2ccccc2[N+](=O)[O-])nc1	SARS PLpro yeast inconclusive
O=C(Nc1ccc(Cl)cc1F)c1ccc2c(c1)C(=O)N(Cc1ccncc1)C2=O	none (no result: Pf growth 96h, Cycloheximide cs, NS1 function inh, Pf growth 48h, Shiga inhibitor)
Cc1ccc(NS(=O)(=O)c2cccc(C(=O)NNC(=O)c3cccn3C)c2)c(C)c1	Cycloheximide cs 24.0
CC(=O)N1CCOc2ccc(S(=O)(=O)N3CCC(C(=O)Nc4ccc(F)cc4)CC3)cc21	Pf growth 96h 14.7µM, SARS PLpro yeast inconclusive, Pf growth 48h inconclusive
Cc1ccc(Cn2ccc(=O)c(Cc3c(Cl)cccc3Cl)c2C)cc1	Pf growth 96h 0.415µM, Pf growth 48h inconclusive
CCOc1ccc(NC(=O)C2CCN(S(=O)(=O)c3ccc4c(c3)NC(=O)C(C)S4)CC2)cc1 (stereo unspecified)	Pf growth 96h inconclusive, Pf growth 48h inconclusive
COc1ccc(-c2cc(C(=O)N3CCN(c4cccc(C)c4C)CC3)c3ccccc3n2)cc1OC	Pf growth 96h 10.4µM, Pf growth 48h 9.28µM (no result: Cycloheximide cs, NS1 function inh, Shiga inhibitor)
CCOC(=O)C1=C(O)C(=O)N(c2ccc(S(N)(=O)=O)cc2)C1c1ccc(Br)cc1 (stereo unspecified)	none
CCCCCCn1nc(C(=O)OCC(=O)c2c(N)n(C)c(=O)n(C)c2=O)c2ccccc2c1=O	Pf growth 96h 13µM, Pf growth 48h 12µM (no result: NS1 function inh)
COc1ccc(NC(=O)C2CCC(=O)N2C(=O)OCc2ccccc2)cc1 (stereo unspecified)	Pf growth 96h inconclusive
O=C(C1CC1)N(CCc1ccccc1)Cc1nc2ccccc2c(=O)[nH]1	Pf growth 96h 14.7µM
Cn1c(=O)c2c(O)c([N+](=O)[O-])c(=O)n(C)c2n(C)c1=O	none
Nc1nc(C(c2ccccc2)c2ccccc2)cs1	NS1 function inh inconclusive
COc1ccc(-c2ccc(CNCc3ccccn3)o2)cc1Cl	Pf growth 96h inconclusive, Cycloheximide cs 13
CCCCc1ccc(-c2ccc(C)cc2O)nc1	Cycloheximide cs 24.8, Shiga inhibitor 58.3 (no result: Pf growth 48h)
Cc1csc(CN(C)C(=O)C2CCC(=O)N(CCCc3ccccc3)C2)n1 (stereo unspecified)	Pf growth 96h inconclusive
O=C(c1ccc2ccccc2n1)N1CCN(c2ccccn2)CC1	none
CCOC(=O)c1sc2nc(C)c([N+](=O)[O-])c(COC)c2c1N	Pf growth 48h 10µM
COc1ccc(C2CC(c3ccccc3)=NN2S(=O)(=O)c2ccccc2)c(OC)c1 (stereo unspecified)	Pf growth 48h inconclusive
Cn1c(=O)n(CCc2ccccc2)c(=O)c2c1nc1n2CCCN1CCc1ccccc1	Pf growth 48h 9.3µM (no result: Pf growth 96h)
CNC(=O)Nc1ccc(C2SCCS2)cc1	Cycloheximide cs 17.3
COc1ccc(NC(=O)Nc2ccc(Br)cn2)cc1OC	Pf growth 96h inconclusive (no result: Pf growth 48h)
O=C(NCCCn1ccnc1)c1cc(-c2cccc(O)c2)on1	Cycloheximide cs 31, Shiga inhibitor 74
Fc1ccc(-n2nnc(-c3cccnc3)n2)cc1	Cycloheximide cs 41.8, Shiga inhibitor 70.3
Cc1cc(-c2ccccc2)nc(=O)[nH]1	Pf growth 96h 6.6µM
Cc1cc(C(=O)N/N=C/c2c(C)nn(-c3ccccc3)c2C)c(C)o1	Pf growth 96h inconclusive, Cycloheximide cs 42, Pf growth 48h inconclusive, Shiga inhibitor 59
COc1ccc2c(c1)C(=O)CCC2c1ccccc1 (stereo unspecified)	Pf growth 96h 5.2µM
COc1ccc(Cl)cc1NC(=O)Cn1nnc(C(=O)NCc2ccc3c(c2)OCO3)c1N	none
Cc1ccc(NC(=O)CCCc2ccccc2)c([N+](=O)[O-])c1	Cycloheximide cs 32, Shiga inhibitor 35
COc1ccc(/C=N\NC(=O)C2=NNC(=O)C2C)cc1 (stereo unspecified)	Cycloheximide cs 25, Shiga inhibitor 42
CCN1C(=O)[C@H]2[C@@H](c3ccc(-c4ccc(Cl)c(Cl)c4)cc3)N[C@@](Cc3ccccc3)(C(=O)OC)[C@H]2C1=O	Pf growth 96h inconclusive, Pf growth 48h inconclusive (no result: Cycloheximide cs, NS1 function inh, Shiga inhibitor)
CCOC(=O)c1[nH]c2ccc(F)cc2c1NC(=O)c1ccccc1C(=O)O	Cycloheximide cs 43, Shiga inhibitor 96
CCOC(=O)C1CCCN(C(=O)CSc2ccc(Br)cc2)C1 (stereo unspecified)	Cycloheximide cs 42.3, Shiga inhibitor 64.6
CCn1c2ccccc2c2c3ncc4cccn4c3ccc21	Cycloheximide cs 15.8
COc1ccc(-n2c(O)c(C(C)=NCCc3c[nH]c4ccccc34)c(=O)[nH]c2=O)cc1	Pf growth 96h inconclusive, Pf growth 48h 12µM
C/C(=N\NC(=O)c1cccc(S(=O)(=O)N2CCOCC2)c1)c1ccc(OC(F)F)cc1	Pf growth 48h inconclusive (no result: Cycloheximide cs, NS1 function inh, Shiga inhibitor)
